Consider eight sequences from PMC7862700, “An all-to-all approach to the identification of sequence-specific readers for epigenetic DNA modifications on cytosine”.

What all share (test): DAPPL (digital affinity profiling via proximity ligation, sequencing); 10 mM Tris-HCl pH 7.5, 50 mM NaCl, 1 mM DTT, 4% glycerol, room temperature, 30 min; GST-TFs on glutathione beads, 16-mer random dsDNA library, 0.1% formaldehyde crosslink after washing; high values mean tight binding
Holding throughout (conditions): protein: recombinant; tags: N-terminal GST; dsDNA, one strand shown

For one assay, the target named is T1, ERF (Homo sapiens, UniProt P50548 1-548).
T1 sequence: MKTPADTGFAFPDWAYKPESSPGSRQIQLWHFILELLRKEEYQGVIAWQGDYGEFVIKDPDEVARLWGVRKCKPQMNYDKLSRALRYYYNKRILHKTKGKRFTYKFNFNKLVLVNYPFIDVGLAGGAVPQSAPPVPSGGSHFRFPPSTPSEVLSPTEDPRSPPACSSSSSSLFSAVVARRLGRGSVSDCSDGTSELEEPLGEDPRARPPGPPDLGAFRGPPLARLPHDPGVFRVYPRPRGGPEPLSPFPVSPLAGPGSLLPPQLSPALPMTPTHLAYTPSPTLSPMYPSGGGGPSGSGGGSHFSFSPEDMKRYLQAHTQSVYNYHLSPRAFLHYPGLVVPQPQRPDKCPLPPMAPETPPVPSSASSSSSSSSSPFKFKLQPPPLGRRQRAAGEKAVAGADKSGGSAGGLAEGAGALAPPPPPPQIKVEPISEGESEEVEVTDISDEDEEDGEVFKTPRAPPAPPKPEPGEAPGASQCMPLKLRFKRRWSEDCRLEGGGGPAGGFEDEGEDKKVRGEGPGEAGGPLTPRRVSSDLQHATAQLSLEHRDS
The essentials: (§1)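 Pools were built from human transcription factors expressed in yeast as GST fusions, captured on glutathione beads and DNA-barcoded, along with a tag-only sample. Incubation with 200 nmole of a 16-mer random double-stranded DNA library lasted 30 min at room temperature in Tris/NaCl/DTT/glycerol buffer, and was followed by washing, 0.1% formaldehyde crosslinking, proximity ligation, PCR amplification and Illumina NextSeq500 sequencing. Binding signal is the quotient of each hexamer's read frequency for a factor and its frequency for the tag-only sample.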

In another assay the target is T2, ETV3L (Homo sapiens, UniProt Q6ZN32 1-361).
T2 sequence: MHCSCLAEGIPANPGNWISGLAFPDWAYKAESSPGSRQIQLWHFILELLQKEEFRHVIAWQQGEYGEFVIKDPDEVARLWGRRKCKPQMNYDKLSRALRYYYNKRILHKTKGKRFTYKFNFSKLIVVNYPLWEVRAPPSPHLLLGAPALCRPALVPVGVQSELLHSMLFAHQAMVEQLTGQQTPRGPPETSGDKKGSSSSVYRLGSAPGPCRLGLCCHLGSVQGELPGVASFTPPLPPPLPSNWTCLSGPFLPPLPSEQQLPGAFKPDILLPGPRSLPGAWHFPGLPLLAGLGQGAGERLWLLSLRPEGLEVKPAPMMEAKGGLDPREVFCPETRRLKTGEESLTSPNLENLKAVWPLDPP
The method in brief: as §1

A further assay concerns the target T3, ETS2 (Homo sapiens, UniProt P15036 1-469).
T3 sequence: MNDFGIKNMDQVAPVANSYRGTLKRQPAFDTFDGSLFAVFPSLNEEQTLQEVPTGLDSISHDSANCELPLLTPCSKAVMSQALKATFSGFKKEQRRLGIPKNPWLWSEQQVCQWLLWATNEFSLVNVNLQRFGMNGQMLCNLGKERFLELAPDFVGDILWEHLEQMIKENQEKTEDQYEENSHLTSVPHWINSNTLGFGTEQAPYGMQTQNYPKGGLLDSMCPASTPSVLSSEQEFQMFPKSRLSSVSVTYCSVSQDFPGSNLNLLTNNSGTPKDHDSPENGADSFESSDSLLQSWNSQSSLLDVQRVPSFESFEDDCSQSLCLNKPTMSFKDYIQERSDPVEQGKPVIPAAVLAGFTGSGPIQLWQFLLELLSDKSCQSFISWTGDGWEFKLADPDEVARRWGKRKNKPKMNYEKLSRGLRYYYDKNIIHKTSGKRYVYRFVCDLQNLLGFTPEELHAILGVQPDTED
The method in brief: as §1

The next assay has as its target T4, SPDEF (Homo sapiens, UniProt O95238 1-335).
T4 sequence: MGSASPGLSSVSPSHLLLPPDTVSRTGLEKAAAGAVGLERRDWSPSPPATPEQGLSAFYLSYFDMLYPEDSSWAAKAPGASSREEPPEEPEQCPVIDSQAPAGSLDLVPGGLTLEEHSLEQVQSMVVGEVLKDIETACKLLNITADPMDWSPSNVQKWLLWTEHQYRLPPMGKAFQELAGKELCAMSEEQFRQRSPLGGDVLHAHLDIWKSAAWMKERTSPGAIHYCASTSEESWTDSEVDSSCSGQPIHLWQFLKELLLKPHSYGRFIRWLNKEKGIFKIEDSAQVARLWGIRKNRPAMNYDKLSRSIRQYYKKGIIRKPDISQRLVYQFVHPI
The method in brief: as §1

The target of the next assay is T5, ETV7 (Homo sapiens, UniProt Q9Y603 1-341).
T5 sequence: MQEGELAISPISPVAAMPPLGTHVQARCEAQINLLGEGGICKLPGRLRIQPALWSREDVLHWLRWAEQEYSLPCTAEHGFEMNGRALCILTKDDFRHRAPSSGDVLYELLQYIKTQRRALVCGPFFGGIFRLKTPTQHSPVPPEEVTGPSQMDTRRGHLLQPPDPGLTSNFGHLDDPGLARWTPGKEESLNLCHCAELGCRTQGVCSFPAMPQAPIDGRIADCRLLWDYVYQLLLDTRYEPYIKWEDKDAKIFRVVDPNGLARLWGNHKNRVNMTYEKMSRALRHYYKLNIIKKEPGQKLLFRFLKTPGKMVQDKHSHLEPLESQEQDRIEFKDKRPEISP
The essentials: as §1

A further assay concerns the target T6, ELF5 (Homo sapiens, UniProt Q9UKW6-2 1-255).
T6 sequence: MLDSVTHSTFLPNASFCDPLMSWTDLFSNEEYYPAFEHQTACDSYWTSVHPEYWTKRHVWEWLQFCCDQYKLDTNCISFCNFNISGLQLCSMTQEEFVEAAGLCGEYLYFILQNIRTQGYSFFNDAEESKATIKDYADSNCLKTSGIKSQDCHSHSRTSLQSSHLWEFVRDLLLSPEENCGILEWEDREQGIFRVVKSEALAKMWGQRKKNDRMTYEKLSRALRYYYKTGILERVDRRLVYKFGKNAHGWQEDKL
The method in brief:
as §1

The target of a further assay is T7, ETV3 (Homo sapiens, UniProt P41162-2 1-143).
T7 sequence: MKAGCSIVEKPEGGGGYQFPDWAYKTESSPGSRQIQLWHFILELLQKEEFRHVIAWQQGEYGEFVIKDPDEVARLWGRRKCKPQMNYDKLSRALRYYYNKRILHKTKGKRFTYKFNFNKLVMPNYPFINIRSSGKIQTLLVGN
The method in brief:
as §1

The target of the next assay is ETV6 (Homo sapiens, UniProt P41212 1-452). The method in brief: as §1
ETV6, sequence (P41212 whole entry): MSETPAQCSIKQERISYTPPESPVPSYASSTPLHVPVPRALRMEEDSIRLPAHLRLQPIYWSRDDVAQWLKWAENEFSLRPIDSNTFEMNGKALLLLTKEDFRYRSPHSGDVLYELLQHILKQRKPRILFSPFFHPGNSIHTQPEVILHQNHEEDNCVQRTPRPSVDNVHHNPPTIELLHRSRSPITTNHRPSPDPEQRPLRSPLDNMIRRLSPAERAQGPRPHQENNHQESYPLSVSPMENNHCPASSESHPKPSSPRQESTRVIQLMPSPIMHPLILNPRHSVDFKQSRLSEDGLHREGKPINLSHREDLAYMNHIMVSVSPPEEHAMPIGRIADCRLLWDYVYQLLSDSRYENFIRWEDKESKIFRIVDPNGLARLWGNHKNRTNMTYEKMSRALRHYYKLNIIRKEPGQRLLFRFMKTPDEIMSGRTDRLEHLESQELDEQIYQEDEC

With AGGAAA, the binding signal is 1.34 fold enrichment (6-mer frequency, TF over GST control) with ERF; 1.37 fold enrichment (6-mer frequency, TF over GST control) with ETV3L; 1.48 fold enrichment (6-mer frequency, TF over GST control) in the assay with ETS2; 1.31 fold enrichment (6-mer frequency, TF over GST control) with SPDEF; 1.46 fold enrichment (6-mer frequency, TF over GST control) in the assay with ETV7; 2.19 fold enrichment (6-mer frequency, TF over GST control) with ELF5. Moreover, the binding signal in the assay with ETV3 was 1.52 fold enrichment (6-mer frequency, TF over GST control); with ETV6, 1.75 fold enrichment (6-mer frequency, TF over GST control).
As to CGAAAC, the binding signal with ERF is 1.24 fold enrichment (6-mer frequency, TF over GST control); in the assay with ETV3L it was 1.22 fold enrichment (6-mer frequency, TF over GST control); with ETS2, 1.16 fold enrichment (6-mer frequency, TF over GST control); in the assay with SPDEF, 1.22 fold enrichment (6-mer frequency, TF over GST control); in the assay with ETV7, 1.22 fold enrichment (6-mer frequency, TF over GST control); with ELF5, 1.12 fold enrichment (6-mer frequency, TF over GST control). Also, the binding signal in the assay with ETV3 is 1.08 fold enrichment (6-mer frequency, TF over GST control); with ETV6, 1.16 fold enrichment (6-mer frequency, TF over GST control).
With CTCATC, the binding signal in the assay with ERF is 1.44 fold enrichment (6-mer frequency, TF over GST control); with ETV3L, 1.5 fold enrichment (6-mer frequency, TF over GST control); in the assay with ETS2, 1.32 fold enrichment (6-mer frequency, TF over GST control); with SPDEF, 1.39 fold enrichment (6-mer frequency, TF over GST control); with ETV7, 1.23 fold enrichment (6-mer frequency, TF over GST control); with ELF5, 1.44 fold enrichment (6-mer frequency, TF over GST control). Besides, the binding signal with ETV3 is 1.48 fold enrichment (6-mer frequency, TF over GST control); with ETV6, 1.37 fold enrichment (6-mer frequency, TF over GST control).
Take CTTGAC: the binding signal with ERF was 1.16 fold enrichment (6-mer frequency, TF over GST control); in the assay with ETV3L it was 1.17 fold enrichment (6-mer frequency, TF over GST control); in the assay with ETS2, 1.12 fold enrichment (6-mer frequency, TF over GST control); with SPDEF it was 1.13 fold enrichment (6-mer frequency, TF over GST control); with ETV7 it was 1.2 fold enrichment (6-mer frequency, TF over GST control); in the assay with ELF5 it was 1.21 fold enrichment (6-mer frequency, TF over GST control). Further, the binding signal with ETV3 was 1.22 fold enrichment (6-mer frequency, TF over GST control); in the assay with ETV6, 1.23 fold enrichment (6-mer frequency, TF over GST control).
As for CCTTCG, the binding signal is 1.36 fold enrichment (6-mer frequency, TF over GST control) with ERF; 1.36 fold enrichment (6-mer frequency, TF over GST control) in the assay with ETV3L; 1.3 fold enrichment (6-mer frequency, TF over GST control) with ETS2; 1.33 fold enrichment (6-mer frequency, TF over GST control) with SPDEF; 1.38 fold enrichment (6-mer frequency, TF over GST control) in the assay with ETV7; 1.24 fold enrichment (6-mer frequency, TF over GST control) with ELF5. Also, the binding signal with ETV3 is 1.12 fold enrichment (6-mer frequency, TF over GST control); with ETV6, 1.31 fold enrichment (6-mer frequency, TF over GST control).
Turning to TACATT, the binding signal in the assay with ERF was 1.34 fold enrichment (6-mer frequency, TF over GST control); in the assay with ETV3L, 1.18 fold enrichment (6-mer frequency, TF over GST control); in the assay with ETS2, 1.19 fold enrichment (6-mer frequency, TF over GST control); in the assay with SPDEF, 1.18 fold enrichment (6-mer frequency, TF over GST control); with ETV7 it was 1.25 fold enrichment (6-mer frequency, TF over GST control); with ELF5, 1.22 fold enrichment (6-mer frequency, TF over GST control). For the same sequence, the binding signal is 1.2 fold enrichment (6-mer frequency, TF over GST control) in the assay with ETV3 and 1.29 fold enrichment (6-mer frequency, TF over GST control) with ETV6.
Turning to AAGTAG, the binding signal with ERF is 1.22 fold enrichment (6-mer frequency, TF over GST control); with ETV3L, 1.16 fold enrichment (6-mer frequency, TF over GST control); with ETS2 it was 1.31 fold enrichment (6-mer frequency, TF over GST control); in the assay with SPDEF it was 1.07 fold enrichment (6-mer frequency, TF over GST control); with ETV7, 1.23 fold enrichment (6-mer frequency, TF over GST control); with ELF5, 1.28 fold enrichment (6-mer frequency, TF over GST control). The binding signal with ETV3 was 1.26 fold enrichment (6-mer frequency, TF over GST control); in the assay with ETV6, 1.28 fold enrichment (6-mer frequency, TF over GST control).
Regarding CTCGCT, the binding signal with ERF was 1.78 fold enrichment (6-mer frequency, TF over GST control); with ETV3L it was 1.87 fold enrichment (6-mer frequency, TF over GST control); with ETS2, 1.67 fold enrichment (6-mer frequency, TF over GST control); in the assay with SPDEF, 1.62 fold enrichment (6-mer frequency, TF over GST control); with ETV7, 1.54 fold enrichment (6-mer frequency, TF over GST control); with ELF5 it was 1.55 fold enrichment (6-mer frequency, TF over GST control). The binding signal with ETV3 was 1.51 fold enrichment (6-mer frequency, TF over GST control); with ETV6, 1.64 fold enrichment (6-mer frequency, TF over GST control).
